The source of these data is the supplement of paper PMC7411054.

Structures can show the parent of a compound that is named as a salt. Some results are limits rather than exact numbers.

Holding throughout (conditions): treatment time: 24 h
Assay [1] relates to A549-ACTB-RAB5A. As to the kind of experiment: lowest phenotypically active concentration; higher = less potent. The essentials:
(§1)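 Each of fifteen gene-edited A549, HepG2 and WPMY1 reporter lines, marked with BFP for segmentation and GFP and RFP/FusionRed, was treated in four wells at 0.3, 1, 3 or 9 µM for 24 h prior to live imaging. Normalisation of per-well live-cell features used solvent control wells. Deviation needed ≥3 of 4 wells beyond the 95th percentile of control Euclidean distances, and reproducibility needed a median replicate Pearson correlation above the 95th percentile of non-replicates. Both were required for phenotypic activity.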

In assay [2] the test system is A549-CANX-COX4. The description is as above. The gist of the method: as §1
The subject of assay [3] is A549-GM130-SQSTM1. The description is as above. The essentials: as §1
The subject of assay [4] is HepG2-TP53BP1-CLTA. The description is as above. The essentials: as §1
The subject of assay [5] is HepG2-TUBA1B-RELA. Described as above. The essentials: as §1
For assay [6], the system named is A549-ACTB-RAB5A. As to the kind of experiment: phenotypically active (imaging signature differs from DMSO and reproducible) at any of 0.3-9 uM (binary (1 = active, 0 = inactive)); higher = active. The essentials: as §1
The subject of assay [7] is A549-CANX-COX4. The assay is described as above. The gist of the method:
as §1

Assay [8] has as its system A549-GM130-SQSTM1. The assay is described as above. The gist of the method: as §1
The subject of assay [9] is A549-TP53BP1-CLTA. Described as above. The gist of the method: as §1
Assay [10] deals with A549-TUBA1B-RELA. The description is as above. The essentials: as §1
Assay [11] relates to HepG2-ACTB-RAB5A. The assay is described as above. The essentials: as §1
The subject of assay [12] is HepG2-CANX-COX4. The description is as above. The essentials:
as §1

The test system of assay [13] is HepG2-GM130-SQSTM1. The assay is described as above. The essentials: as §1
The subject of assay [14] is HepG2-TP53BP1-CLTA. The assay is described as above. The essentials: as §1
Assay [15] deals with HepG2-TUBA1B-RELA. Described as above. The gist of the method: as §1
The test system of assay [16] is WPMY1-ACTB-RAB5A. Described as above. The essentials:
as §1

In assay [17] the test system is WPMY1-CANX-COX4. Described as above. The essentials:
as §1

Assay [18] deals with WPMY1-GM130-SQSTM1. Described as above. The essentials: as §1
Assay [19] concerns WPMY1-TP53BP1-CLTA. The assay is described as above. The gist of the method:
as §1

Assay [20] relates to WPMY1-TUBA1B-RELA. Described as above. The gist of the method:
as §1

Regarding `O=C(Nc1cccc(Cl)c1)Nc1ncc(CCNc2ncnc3ccsc23)s1` [SNS 314 mesylate], the “lowest phenotypically active concentration” value in [1], in assay [2], in assay [3], in [4] and in assay [5] was not above 0.3 µM each time. Besides, the phenotypically active in assay [6], in [7], in assay [8], in assay [9], in [10] and in assay [11] was 1 (active) in each case. Besides, the phenotypically active in [12], in assay [13], in assay [14], in assay [15], in [16] and in [17] was 1 (active) in each case. For the same compound, the phenotypically active in assay [18], in assay [19] and in assay [20] was 1 (active) each time.

Regarding `COc1c(C)cnc(Cn2cnc3c(Cl)nc(N)nc32)c1C`, the “lowest phenotypically active concentration” value in assay [1], in assay [2], in assay [3], in assay [4] and in assay [5] was not above 0.3 µM throughout. Besides, the phenotypically active in assay [6], in assay [7], in [8], in assay [9], in [10] and in assay [11] was 1 (active) in each case. Further, the phenotypically active in assay [12], in [13], in assay [14], in assay [15], in [16] and in [17] was 1 (active) throughout. Besides, the phenotypically active in assay [18], in [19] and in assay [20] was 1 (active) in each case.

For the compound `NC1(C(=O)N[C@@H](CCO)c2ccc(Cl)cc2)CCN(c2ncnc3[nH]ccc23)CC1`, the “lowest phenotypically active concentration” value in assay [1] was not above 0.3 µM; in [2], 1 µM; in assay [3] it was 1 µM; in assay [4] it was 1 µM; in [5], 1 µM. The phenotypically active in assay [6], in assay [7], in [8], in assay [9], in [10] and in [11] was 1 (active) throughout. Also, the phenotypically active in [12], in assay [13], in [14], in assay [15], in assay [16] and in assay [17] was 1 (active) each time. In addition, the phenotypically active in assay [18], in assay [19] and in assay [20] was 1 (active) each time.

`COc1ccc(S(=O)(=O)N(CCO)c2ccccc2CN(C)C/C=C/c2ccc(Cl)cc2)cc1`: the “lowest phenotypically active concentration” value in assay [1] is 3 µM; in [2] it was 9 µM; in assay [3], 3 µM; in assay [4] it was 9 µM; in assay [5], 9 µM. The phenotypically active in [6], in assay [7], in assay [8], in assay [9], in assay [10] and in assay [11] was 1 (active) throughout. The phenotypically active in [12], in assay [13], in [14], in assay [15], in [16] and in assay [17] was 1 (active) in each case. Moreover, the phenotypically active in [18], in assay [19] and in [20] was 1 (active) throughout.

On to `COc1ccc2cc1Oc1ccc(cc1)C[C@H]1c3cc(c(OC)cc3CCN1C)Oc1c(OC)c(OC)cc3c1[C@H](C2)N(C)CC3` [Tetrandrine], for which the “lowest phenotypically active concentration” value was not above 0.3 µM in assay [1]; 1 µM in assay [2]; not above 0.3 µM in assay [3]; 1 µM in assay [4]; not above 0.3 µM in assay [5]. Besides, the phenotypically active in assay [6], in assay [7], in assay [8], in [9], in assay [10] and in [11] was 1 (active) throughout. Moreover, the phenotypically active in assay [12], in [13], in assay [14], in assay [15], in assay [16] and in assay [17] was 1 (active) in each case. Moreover, the phenotypically active in assay [18], in assay [19] and in assay [20] was 1 (active) each time.

Turning to `Cc1cc(C)cc(C(=O)NOCCCCCC(=O)NO)c1`, the “lowest phenotypically active concentration” value in assay [1] is not above 0.3 µM; in assay [2], not above 0.3 µM; in assay [3] it was not above 0.3 µM; in [4], 1 µM; in assay [5], not above 0.3 µM. Besides, the phenotypically active in assay [6], in assay [7], in [8], in assay [9], in assay [10] and in [11] was 1 (active) throughout. The phenotypically active in [12], in assay [13], in assay [14], in assay [15], in [16] and in assay [17] was 1 (active) throughout. The phenotypically active in assay [18], in assay [19] and in assay [20] was 1 (active) throughout.
